Reference: US20030059769, “High affinity nucleic acid ligands to lectins” (published 2003)

Target: T1, L-selectin (LS-Rg) (Homo sapiens, UniProt P14151 P14151:39-332)
T1 sequence: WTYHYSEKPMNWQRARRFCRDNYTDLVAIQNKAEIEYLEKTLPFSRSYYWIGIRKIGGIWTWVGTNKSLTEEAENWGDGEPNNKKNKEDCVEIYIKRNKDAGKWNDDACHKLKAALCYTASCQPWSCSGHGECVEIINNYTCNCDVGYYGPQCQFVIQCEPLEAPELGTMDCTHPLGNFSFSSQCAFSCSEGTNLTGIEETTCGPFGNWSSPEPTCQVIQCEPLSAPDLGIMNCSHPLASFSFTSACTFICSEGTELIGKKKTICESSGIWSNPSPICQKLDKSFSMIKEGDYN
Experiment: filter; 26-nt hairpin truncate
Conditions: tags: human IgG2 Fc fusion, chain copies: dimer, label: 32P; ssDNA

Row | Sequence | binding signal
1 | CCAGTACAAGGTGCTAAACGTAATGG | 20 fold weaker than LD201
2 | GCGTTACAAGGTGCTAAACGTAACGT | 100 fold weaker than LD227
